Measured values as given in PubChem BioAssay (NCATS).
Results filed as inconclusive are left out. A call without a number means that no potency is given here. Active and inactive are the calls of the source. Unless noted, calls follow the shape of the dose curve; as a rule, active = well fitted curve in the direction sought with a large enough effect in the repeat runs; inconclusive = weak or mixed curves; inactive = no such curve, though single readings can be large; an effect the other way counts as inactive or inconclusive.

Key:
[1] = target: Calcium and integrin-binding protein 1 (Homo sapiens) (UniProt Q99828); assay: Primary qHTS for Identification of Calcium Integrin Binding Protein 1 (CIB1) Competitor (AID 1508620; active = well fitted curve in the direction sought with a large enough effect; an effect the other way counts as inactive or inconclusive;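 also: GST tagged CIB1 binding a fluorescein labelled alphaIIb integrin peptide tracer; top concentration of the series differs between compounds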); settings: CIB1-GST / FITC-alphaIIb peptide fluorescence polarization; series mostly up to 114 µM
In short: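 CIB1-GST (1 uM final) and compound incubated 15 min at room temperature before adding FITC-alphaIIb peptide tracer (100 nM final). Competition for binding read by fluorescence polarization (ex 480, em 540) after another 15 min at room temperature.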

[2] = target: Cytochrome P450 2D6 (Homo sapiens) (UniProt P10635); assay: Cytochrome P450 family 2 subfamily D member 6 (CYP2D6) small molecule antagonists: luciferase biochemical (cell-free) qHTS assay (AID 1645840); settings: P450-Glo CYP2D6 enzyme, luciferin luminescence, 1 h; series mostly up to 57.4 µM; also: nearly all actives have a fitted effect of over 55% in size; also: potency is read from the fitted curve at half-maximal effect
In short: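 P450-Glo CYP2D6 system: proluciferin substrate converted by enzyme to luciferin, read by luminescence proportional to activity. Enzyme-substrate mix with compound 10 min at room temperature, then NADPH regeneration 1 h before detection reagent.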

Cytochrome P450 2D6 (Homo sapiens), sequence (P10635 whole entry, looked up): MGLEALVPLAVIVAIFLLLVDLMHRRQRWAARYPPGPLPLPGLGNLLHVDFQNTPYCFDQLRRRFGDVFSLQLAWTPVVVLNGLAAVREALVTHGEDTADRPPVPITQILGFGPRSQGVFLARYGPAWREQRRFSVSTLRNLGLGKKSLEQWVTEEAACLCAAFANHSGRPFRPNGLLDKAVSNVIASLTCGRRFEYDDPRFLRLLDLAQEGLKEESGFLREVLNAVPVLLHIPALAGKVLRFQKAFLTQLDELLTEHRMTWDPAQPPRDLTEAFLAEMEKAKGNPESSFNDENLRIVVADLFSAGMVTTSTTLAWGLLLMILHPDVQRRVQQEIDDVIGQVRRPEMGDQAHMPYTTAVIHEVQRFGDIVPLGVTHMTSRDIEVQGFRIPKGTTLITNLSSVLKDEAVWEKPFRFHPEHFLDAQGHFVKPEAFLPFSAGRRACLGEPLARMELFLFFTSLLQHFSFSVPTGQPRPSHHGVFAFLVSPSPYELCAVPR
Calcium and integrin-binding protein 1 (Homo sapiens), sequence (Q99828 whole entry, looked up): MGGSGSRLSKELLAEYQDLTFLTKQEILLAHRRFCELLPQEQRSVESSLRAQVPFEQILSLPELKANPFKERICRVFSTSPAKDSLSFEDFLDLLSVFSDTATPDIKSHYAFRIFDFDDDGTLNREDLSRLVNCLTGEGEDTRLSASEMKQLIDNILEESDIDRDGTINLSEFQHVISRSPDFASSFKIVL

| Structure (SMILES) | Potency [1] | Potency [2] |
| --- | --- | --- |
| CC(C)S(=O)(=O)Nc1ccc(F)c(C(=O)c2c[nH]c3ncc(-c4cccnc4)cc23)c1F | inactive | 5.35 µM (active) |
| O=C(CN1C2=NCCN2c2ccccc21)c1ccc(-c2ccccc2)cc1 | inactive | 4.77 µM (active) |
| CCCC(Nc1nc(-c2ccc(NC(=O)NCC)c(OC)c2)ncc1C)c1cccnc1 (stereo not drawn) | inactive | 5.35 µM (active) |
| CCNc1nc(Nc2cc(F)c(C(=O)N3CCOCC3)cc2OC)ncc1C(F)(F)F | inactive | inactive |
| C=CC(=O)N1CC(N2CCN(C(=O)CNc3cc(C4CC4)c(Cl)cc3O)CC2)C1 | inactive | inactive |
| CCOC(=O)CCNc1cc(N2CCc3ccccc3CC2)nc(-c2cccnc2)n1 | inactive | 10.7 µM (active) |
| CC(C)Oc1ccc(-c2cnc3c(-c4ccnc5ccccc45)cnn3c2)cc1 | inactive | inactive |
| NS(=O)(=O)c1ccc(N2CCN(CC[C@@H]3OCCc4ccccc43)CC2)cc1 | inactive | 23.9 µM (active) |
| O=c1[nH]c([C@@H]2CCCN2)nc2c1oc1ccc(Cl)cc12 | inactive | inactive |
| N#Cc1cc(-c2ccnc(Nc3ccc(N4CCOCC4)cc3)n2)ccc1OC1CCOCC1 | inactive | inactive |
| CC(C)c1ccc(-c2cc(=O)c3ccccc3o2)cc1 | inactive | 15.1 µM (active) |
| Cc1nc(C#Cc2ccnc(Cl)c2)c(C)n1-c1ccc(F)cc1 | inactive | 19 µM (active) |
| COc1cc(/C=N\NC(=O)c2ccc3c(c2)OCO3)ccc1OCc1ccccc1 | inactive | 2.39 µM (active) |
| COc1cc2c(cc1OC(C)C)[C@H](c1ccc(Cl)cc1)N(c1ccc(N(C)CC3CCC(N4CCN(C)C(=O)C4)CC3)cc1)C(=O)C2 (stereo partly drawn) | inactive | 21.3 µM (active) |
